About 7,900 targets were measured; listed, in parts, are those with a hit and a random draw of the rest. About 0.6% of all pairs of compound and target were hits. Unmarked numbers belong to inactive results.
How the values were obtained:
Experiment in all cases: log2 fold change, soluble protein after heating vs DMSO (PISA); higher = thermal stabilisation; K562 cells, 10 uM, 30 min; active = over 0.2 and 3.5 SD of the protein, either way, in both replicates (recomputed)
[1] = compound: CC1=C(C=C(C=C1)NC(=O)C2=CC(=CC=C2)C(C)(C)C#N)NC3=CC4=C(C=C3)N=CN(C4=O)C
Method in brief: (§1)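 Values are thermal stability changes relative to control samples and are taken from duplicates. They are stated as log2 fold changes. Before quantification by TMTpro 16plex LC-MS/MS with equalised channel sums, K562 cells at 2×10^6 cells/mL were treated with 10 μM compound for 30 min, heated in aliquots for 3 min across 48°C-58°C, pooled, extracted in PBS with 0.5% NP-40 at 4°C, and centrifuged at 21,000xg for 90 min to give the soluble supernatant.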

[2] = compound: CC1=C(C=C(C=C1)NC(=O)C2=CC(=CC=C2)N(C)C)NC(=O)C3=CC=C(C=C3)O
Method in brief: as §1

[3] = compound: CC1=CC=C(C=C1)SC2=C3C=C(SC3=CN=C2)C(=O)N
Method in brief: as §1

[4] = compound: CC1=NC(=CC=C1)C2=C(N=C(N2)C(C)(C)C)C3=CC4=NC=CN=C4C=C3
Method in brief: as §1

[5] = compound: CCCCN(Cc1ccc(C(=O)NO)cc1)C(=O)Nc1ccccc1 [Nexturastat A]
Method in brief: as §1

[6] = compound: CCCS(=O)(=O)Nc1ccc(F)c(C(=O)c2c[nH]c3ncc(-c4ccc(Cl)cc4)cc23)c1F [vemurafenib]
Method in brief: as §1

[7] = compound: CCCS(=O)(=O)Nc1ccc(F)c(C(=O)c2c[nH]c3ncc(Cl)cc23)c1F
Method in brief: as §1

[8] = compound: CCCc1cc(C)[nH]c(=O)c1CNC(=O)c1cc(-c2ccnc(N3CCN(C)CC3)c2)cc2c1cnn2C(C)C
Method in brief: as §1

[9] = compound: CCN(CC)Cc1ccc2cc(COC(=O)Nc3ccc(C(=O)NO)cc3)ccc2c1 [givinostat]
Method in brief: as §1

[10] = compound: CCN(CCCOc1ccc2c(Nc3cc(CC(=O)Nc4cccc(F)c4)[nH]n3)ncnc2c1)CCOP(=O)(O)O [barasertib]
Method in brief: as §1

Chain of UniProt Q9UER7 (Q9UER7 whole entry, looked up): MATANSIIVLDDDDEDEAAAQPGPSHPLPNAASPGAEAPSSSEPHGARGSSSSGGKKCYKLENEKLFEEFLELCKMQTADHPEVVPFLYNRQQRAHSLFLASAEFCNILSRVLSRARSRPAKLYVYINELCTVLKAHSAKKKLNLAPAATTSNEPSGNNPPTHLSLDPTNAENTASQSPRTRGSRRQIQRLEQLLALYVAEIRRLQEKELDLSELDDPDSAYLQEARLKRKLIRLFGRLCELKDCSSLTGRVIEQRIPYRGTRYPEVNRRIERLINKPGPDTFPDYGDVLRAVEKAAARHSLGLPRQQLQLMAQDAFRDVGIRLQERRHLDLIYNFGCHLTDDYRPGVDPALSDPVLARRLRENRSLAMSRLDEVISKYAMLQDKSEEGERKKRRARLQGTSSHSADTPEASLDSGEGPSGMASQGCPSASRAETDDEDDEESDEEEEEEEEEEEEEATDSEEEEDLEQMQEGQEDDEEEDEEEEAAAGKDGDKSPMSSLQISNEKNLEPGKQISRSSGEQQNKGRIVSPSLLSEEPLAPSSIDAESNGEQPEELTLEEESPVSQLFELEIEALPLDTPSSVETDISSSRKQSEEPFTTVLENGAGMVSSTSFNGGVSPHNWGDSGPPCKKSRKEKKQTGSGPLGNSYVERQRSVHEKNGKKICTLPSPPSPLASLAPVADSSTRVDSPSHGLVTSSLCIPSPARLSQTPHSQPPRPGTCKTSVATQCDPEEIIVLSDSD
Chain of UniProt Q96CS3 (Q96CS3 whole entry, looked up): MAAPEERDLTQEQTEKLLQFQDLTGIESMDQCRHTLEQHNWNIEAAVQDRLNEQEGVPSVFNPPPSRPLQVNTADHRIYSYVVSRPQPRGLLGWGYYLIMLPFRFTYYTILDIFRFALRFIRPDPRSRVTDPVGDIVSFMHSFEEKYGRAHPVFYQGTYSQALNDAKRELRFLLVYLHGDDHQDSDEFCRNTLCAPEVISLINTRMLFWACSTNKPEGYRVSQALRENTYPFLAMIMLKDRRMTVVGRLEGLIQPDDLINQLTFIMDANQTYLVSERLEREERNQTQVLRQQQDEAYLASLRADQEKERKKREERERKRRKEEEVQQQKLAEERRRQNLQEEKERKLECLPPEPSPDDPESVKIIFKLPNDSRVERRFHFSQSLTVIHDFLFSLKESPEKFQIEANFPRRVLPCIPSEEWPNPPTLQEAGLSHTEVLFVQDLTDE
Chain of UniProt Q96G46 (Q96G46 whole entry, looked up): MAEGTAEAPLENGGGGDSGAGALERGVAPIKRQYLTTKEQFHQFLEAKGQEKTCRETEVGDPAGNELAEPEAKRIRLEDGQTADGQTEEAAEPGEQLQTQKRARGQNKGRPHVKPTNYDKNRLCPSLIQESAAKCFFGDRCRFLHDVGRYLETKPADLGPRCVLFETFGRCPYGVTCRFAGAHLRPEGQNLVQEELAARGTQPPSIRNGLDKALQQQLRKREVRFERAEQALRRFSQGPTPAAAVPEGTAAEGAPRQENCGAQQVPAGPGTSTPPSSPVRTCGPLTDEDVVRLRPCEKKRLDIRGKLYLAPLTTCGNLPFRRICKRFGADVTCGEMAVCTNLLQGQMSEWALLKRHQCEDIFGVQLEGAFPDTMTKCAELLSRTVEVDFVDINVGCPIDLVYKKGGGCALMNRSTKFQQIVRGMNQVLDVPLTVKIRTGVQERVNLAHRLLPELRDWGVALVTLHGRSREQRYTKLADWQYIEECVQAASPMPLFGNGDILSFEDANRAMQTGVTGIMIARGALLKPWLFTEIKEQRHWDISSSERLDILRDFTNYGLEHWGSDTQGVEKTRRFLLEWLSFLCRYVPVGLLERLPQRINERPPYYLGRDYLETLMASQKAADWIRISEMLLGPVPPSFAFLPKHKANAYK
Chain of UniProt O75477 (O75477 whole entry, looked up): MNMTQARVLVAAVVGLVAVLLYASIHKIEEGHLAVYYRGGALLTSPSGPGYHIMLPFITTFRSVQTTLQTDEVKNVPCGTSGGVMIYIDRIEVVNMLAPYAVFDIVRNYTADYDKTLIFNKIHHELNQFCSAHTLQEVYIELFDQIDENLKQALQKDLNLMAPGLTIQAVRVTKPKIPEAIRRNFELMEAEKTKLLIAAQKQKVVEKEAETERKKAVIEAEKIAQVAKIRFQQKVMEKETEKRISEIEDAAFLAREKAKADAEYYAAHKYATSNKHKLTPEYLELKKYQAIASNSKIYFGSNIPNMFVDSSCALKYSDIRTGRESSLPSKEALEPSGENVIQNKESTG
Chain of UniProt P00374 (P00374 whole entry, looked up): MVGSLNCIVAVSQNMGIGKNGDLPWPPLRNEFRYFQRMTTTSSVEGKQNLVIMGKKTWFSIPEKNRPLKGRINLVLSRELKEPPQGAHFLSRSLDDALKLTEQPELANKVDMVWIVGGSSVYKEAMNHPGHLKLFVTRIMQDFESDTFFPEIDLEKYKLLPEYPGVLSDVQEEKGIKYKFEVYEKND
Chain of UniProt Q9HBU6 (Q9HBU6 whole entry, looked up): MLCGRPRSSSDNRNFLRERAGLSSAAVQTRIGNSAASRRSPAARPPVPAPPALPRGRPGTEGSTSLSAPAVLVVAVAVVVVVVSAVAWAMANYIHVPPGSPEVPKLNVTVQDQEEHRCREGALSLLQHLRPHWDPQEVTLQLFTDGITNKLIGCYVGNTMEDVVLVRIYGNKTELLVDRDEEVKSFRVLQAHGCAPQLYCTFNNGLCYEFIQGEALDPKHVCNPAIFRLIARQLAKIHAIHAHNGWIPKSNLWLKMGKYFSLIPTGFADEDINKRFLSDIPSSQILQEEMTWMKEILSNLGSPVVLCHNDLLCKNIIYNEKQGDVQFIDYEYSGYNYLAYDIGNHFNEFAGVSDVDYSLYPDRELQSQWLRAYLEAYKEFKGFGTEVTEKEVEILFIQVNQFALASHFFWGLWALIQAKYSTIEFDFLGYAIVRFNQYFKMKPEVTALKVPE
Chain of UniProt Q9H467 (Q9H467 whole entry, looked up): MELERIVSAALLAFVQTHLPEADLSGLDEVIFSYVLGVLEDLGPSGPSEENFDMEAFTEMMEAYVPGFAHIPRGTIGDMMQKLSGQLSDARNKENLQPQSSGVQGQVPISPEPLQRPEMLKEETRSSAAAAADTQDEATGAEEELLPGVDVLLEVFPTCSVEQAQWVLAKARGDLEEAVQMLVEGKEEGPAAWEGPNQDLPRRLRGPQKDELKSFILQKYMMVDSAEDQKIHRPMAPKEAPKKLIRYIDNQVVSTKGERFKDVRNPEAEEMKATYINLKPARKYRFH
Chain of UniProt Q9NXW2 (Q9NXW2 whole entry, looked up): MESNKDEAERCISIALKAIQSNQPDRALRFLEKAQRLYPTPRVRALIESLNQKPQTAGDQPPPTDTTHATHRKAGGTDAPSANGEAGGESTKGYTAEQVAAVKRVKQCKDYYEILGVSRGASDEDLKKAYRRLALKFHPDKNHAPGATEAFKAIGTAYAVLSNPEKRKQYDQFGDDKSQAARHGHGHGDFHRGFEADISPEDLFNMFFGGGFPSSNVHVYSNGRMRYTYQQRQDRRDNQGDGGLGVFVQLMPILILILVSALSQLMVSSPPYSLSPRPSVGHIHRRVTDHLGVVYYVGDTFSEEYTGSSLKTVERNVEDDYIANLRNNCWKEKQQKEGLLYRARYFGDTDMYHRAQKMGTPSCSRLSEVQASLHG
Chain of UniProt P11182 (P11182 whole entry, looked up): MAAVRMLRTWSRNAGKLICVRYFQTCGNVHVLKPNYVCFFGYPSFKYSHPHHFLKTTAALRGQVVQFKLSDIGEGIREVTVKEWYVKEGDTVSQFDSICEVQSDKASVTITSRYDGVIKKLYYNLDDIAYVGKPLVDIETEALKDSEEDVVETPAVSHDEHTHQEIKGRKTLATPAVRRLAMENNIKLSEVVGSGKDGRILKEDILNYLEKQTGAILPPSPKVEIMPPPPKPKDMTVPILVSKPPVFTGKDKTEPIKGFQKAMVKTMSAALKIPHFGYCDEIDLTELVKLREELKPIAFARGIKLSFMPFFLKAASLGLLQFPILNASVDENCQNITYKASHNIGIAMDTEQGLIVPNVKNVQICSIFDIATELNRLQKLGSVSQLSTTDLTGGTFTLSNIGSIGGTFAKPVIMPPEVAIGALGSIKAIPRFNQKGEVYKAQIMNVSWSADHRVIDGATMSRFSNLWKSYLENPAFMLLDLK
Chain of UniProt Q9GZT9 (Q9GZT9 whole entry, looked up): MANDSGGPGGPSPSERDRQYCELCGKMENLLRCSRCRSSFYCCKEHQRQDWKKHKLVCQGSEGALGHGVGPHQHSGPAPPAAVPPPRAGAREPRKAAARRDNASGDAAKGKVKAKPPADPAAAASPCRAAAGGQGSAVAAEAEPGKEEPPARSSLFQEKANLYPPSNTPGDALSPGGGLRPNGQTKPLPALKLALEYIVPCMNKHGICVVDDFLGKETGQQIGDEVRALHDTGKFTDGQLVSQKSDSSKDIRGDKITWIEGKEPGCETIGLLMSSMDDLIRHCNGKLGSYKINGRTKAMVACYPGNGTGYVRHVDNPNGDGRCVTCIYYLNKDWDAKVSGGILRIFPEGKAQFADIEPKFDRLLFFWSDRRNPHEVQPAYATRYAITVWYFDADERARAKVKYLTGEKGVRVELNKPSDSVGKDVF
Chain of UniProt Q9UBQ6 (Q9UBQ6 whole entry, looked up): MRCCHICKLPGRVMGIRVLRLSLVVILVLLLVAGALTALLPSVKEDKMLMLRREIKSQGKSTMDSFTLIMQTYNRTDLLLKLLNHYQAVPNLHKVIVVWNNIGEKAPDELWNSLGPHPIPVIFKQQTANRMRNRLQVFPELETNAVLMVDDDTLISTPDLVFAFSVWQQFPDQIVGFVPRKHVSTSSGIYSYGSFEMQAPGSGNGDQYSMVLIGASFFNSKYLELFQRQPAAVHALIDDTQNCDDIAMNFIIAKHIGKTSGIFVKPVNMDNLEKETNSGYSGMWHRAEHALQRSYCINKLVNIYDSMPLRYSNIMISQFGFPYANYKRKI
Chain of UniProt P06730 (P06730 whole entry, looked up): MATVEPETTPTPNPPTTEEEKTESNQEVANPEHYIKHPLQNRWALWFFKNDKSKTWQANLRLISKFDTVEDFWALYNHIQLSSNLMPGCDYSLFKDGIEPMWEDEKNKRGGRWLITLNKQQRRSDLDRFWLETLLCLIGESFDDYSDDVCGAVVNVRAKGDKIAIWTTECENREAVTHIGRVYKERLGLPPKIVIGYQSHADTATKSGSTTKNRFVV

Target | log2 fold change [1] | log2 fold change [2] | log2 fold change [3] | log2 fold change [4] | log2 fold change [5] | log2 fold change [6] | log2 fold change [7] | log2 fold change [8] | log2 fold change [9] | log2 fold change [10]
ERLIN1 (UniProt O75477) | 0.011 | -0.018 | 0.028 | -0.01 | 0.031 | -0.02 | 0.014 | 0.065 | 0.014 | 0.028
DMXL1 (UniProt Q9Y485) | -0.075 | -0.004 | 0.025 | 0.017 | 0.044 | 0.008 | 0.032 | 0.043 | 0.076 | 0.068
ECPAS (UniProt Q5VYK3) | 0.008 | -0.06 | 0.016 | 0.02 | 0.049 | 0.084 | 0.059 | 0.051 | 0.118 | 0.037
EIF2S3 (UniProt P41091) | 0.02 | 0 | -0.006 | -0.032 | 0.102 | -0.029 | 0.007 | 0.05 | 0.028 | -0.033
EXOSC10 (UniProt Q01780) | -0.537 | 0.061 | -0.07 | -0.123 | 0.762 (active) | -0.221 | -0.18 | -0.168 | 0.147 | 0.036
DYNC1I2 isoform 5 (UniProt Q13409) | -0.008 | -0.03 | -0.006 | 0.028 | 0.043 | -0.009 | 0.005 | -0.007 | -0.005 | -0.013
CUEDC2 (UniProt Q9H467) | -0.03 | -0.043 | -0.001 | -0.153 | -0.019 | 0.009 | 0.032 | -0.01 | 0.055 | 0.091
EXTL2 (UniProt Q9UBQ6) | 0.072 | -0.003 | -0.017 | -0.003 | -0.163 | -0.002 | -0.031 | -0.043 | -0.039 | -0.053
DNAJB12 (UniProt Q9NXW2) | -0.071 | -0.017 | -0.002 | 0.017 | 0.044 | 0.008 | 0.008 | -0.069 | 0.06 | -0.001
ELOVL1 (UniProt Q9BW60) | -0.035 | -0.065 | 0.064 | 0.044 | 0.03 | -0.032 | 0.116 | -0.063 | 0.067 | 0.028
DNAH5 (UniProt Q8TE73) | -0.047 | 0 | 0.431 (active) | -0.036 | -0.021 | -0.077 | 0.014 | -0.044 | 0.012 | 0.03
DUS3L (UniProt Q96G46) | 0.064 | -0.015 | -0.01 | 0.017 | -0.023 | 0.042 | 0.031 | 0.036 | -0.004 | 0.021
ETNK1 (UniProt Q9HBU6) | 0.241 | -0.054 | 0.022 | 0.02 | -0.177 | 0.006 | 0.172 | -0.076 | 0.042 | 0.005
DHCR24 (UniProt Q15392) | 0.248 | 0.01 | -0.003 | -0.043 | 0.004 | -0.114 | -0.012 | 0.434 | 1.21 (active) | 0.088
DNAAF2 (UniProt Q9NVR5) | -0.037 | -0.043 | -0.046 | -0.038 | -0.034 | 0.043 | -0.038 | -0.065 | 0 | -0.009
CTSA (UniProt P10619) | -0.033 | 0.011 | -0.02 | 0.003 | -0.016 | -0.013 | -0.039 | -0.047 | 0.117 | 0
DHFR (UniProt P00374) | -0.069 | 0.003 | -0.086 | -0.074 | 0.232 | 0.044 | 0.001 | 0.17 | 0.162 | 0.068
EIF4E isoform 2 (UniProt P06730) | 0.044 | -0.035 | 0.008 | 0.02 | -0.078 | 0.078 | 0.109 | -0.086 | 0.012 | -0.07
DCTPP1 (UniProt Q9H773) | 0.003 | -0.078 | 0.009 | 0.008 | 0.067 | 0.126 | -0.043 | -0.009 | -0.019 | 0.059
EXOC5 (UniProt O00471) | 0.006 | -0.022 | -0.007 | 0.056 | 0.017 | 0.046 | 0.08 | -0.028 | 0.118 | 0.031
DIAPH1 (UniProt O60610) | 0.018 | -0.05 | 0.025 | -0.049 | 0.19 | 0.041 | 0.062 | 0.08 | 0.051 | 0.077
FAF2 (UniProt Q96CS3) | 0.015 | -0.021 | 0.008 | -0.016 | 0.009 | 0.038 | 0.008 | -0.039 | 0.036 | 0.021
DBN1 isoform 3 (UniProt Q16643) | -0.079 | 0.045 | 0.016 | -0.002 | 0.104 | 0.075 | 0.032 | -0.062 | -0.026 | -0.038
EFCAB14 (UniProt O75071) | -0.034 | 0.061 | 0.022 | -0.011 | -0.032 | -0.049 | 0.012 | 0.023 | 0.054 | -0.01
DDX5 (UniProt P17844) | 0.136 | -0.131 | 0.036 | 0.112 | 0.033 | 0.142 | 0.174 | 0.036 | 0.178 | 0.122
EGLN1 (UniProt Q9GZT9) | -0.14 | 0.009 | -0.013 | 0.048 | -0.096 | -0.007 | 0.006 | 0.017 | -0.191 | 0.066
DBT (UniProt P11182) | 0.001 | -0.017 | 0.01 | -0.015 | 0.024 | -0.011 | 0.015 | -0.042 | 0.005 | -0.033
DNTTIP2 (UniProt Q5QJE6) | 0.033 | 0.028 | -0.087 | -0.061 | 0.151 | -0.015 | -0.064 | -0.1 | 0.057 | -0.062
ELOVL5 isoform 2 (UniProt Q9NYP7) | 0.079 | 0.02 | 0.002 |  | -0.05 | 0.065 | 0.03 | -0.241 | -0.008 | 0.035
DAXX (UniProt Q9UER7) | 0.019 | -0.02 | 0.031 | -0.165 |  | -0.058 | 0.031 |  | 0.352 | -0.025
